# PMC7862700, “An all-to-all approach to the identification of sequence-specific readers for epigenetic DNA modifications on cytosine”
# Experiments:
# Test in all cases: DAPPL (digital affinity profiling via proximity ligation, sequencing); 10 mM Tris-HCl pH 7.5, 50 mM NaCl, 1 mM DTT, 4% glycerol, room temperature, 30 min; GST-TFs on glutathione beads, 16-mer random dsDNA library, 0.1% formaldehyde crosslink after washing; high values mean tight binding
# Details in all cases: protein: recombinant; tags: N-terminal GST; dsDNA, one strand shown
# ETV1 = ETV1 (Homo sapiens, UniProt P50549 1-477)
# Procedure, shortened: (§1)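 Human transcription factors were made in yeast as GST fusions, captured on glutathione beads and barcoded with DNA. With a tag-only sample included, the pool was incubated with 200 nmole of a random double-stranded 16-mer DNA library in Tris/NaCl/DTT/glycerol buffer at room temperature for 30 min, then crosslinked with 0.1% formaldehyde after washing, ligated by proximity, amplified and sequenced. For binding signal, each hexamer's read frequency for a factor is divided by its frequency for the tag-only sample.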
# ERF = target: T1, ERF (Homo sapiens, UniProt P50548 1-548)
# T1 sequence: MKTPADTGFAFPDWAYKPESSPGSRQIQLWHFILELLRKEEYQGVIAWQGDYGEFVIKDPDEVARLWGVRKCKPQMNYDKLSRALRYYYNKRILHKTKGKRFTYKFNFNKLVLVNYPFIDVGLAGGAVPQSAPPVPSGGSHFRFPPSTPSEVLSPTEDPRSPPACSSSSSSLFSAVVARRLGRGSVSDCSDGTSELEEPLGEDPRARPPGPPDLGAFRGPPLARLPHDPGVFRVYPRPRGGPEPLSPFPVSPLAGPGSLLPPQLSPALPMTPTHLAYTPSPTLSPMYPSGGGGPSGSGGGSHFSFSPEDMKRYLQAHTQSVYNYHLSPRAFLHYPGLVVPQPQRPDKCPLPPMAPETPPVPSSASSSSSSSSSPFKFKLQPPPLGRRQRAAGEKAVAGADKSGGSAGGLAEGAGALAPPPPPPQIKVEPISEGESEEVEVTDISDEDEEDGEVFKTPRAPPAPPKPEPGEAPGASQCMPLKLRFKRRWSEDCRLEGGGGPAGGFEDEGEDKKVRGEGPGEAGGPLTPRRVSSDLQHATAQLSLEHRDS
# Procedure, shortened: as §1
# ETV3L = target: T2, ETV3L (Homo sapiens, UniProt Q6ZN32 1-361)
# T2 sequence: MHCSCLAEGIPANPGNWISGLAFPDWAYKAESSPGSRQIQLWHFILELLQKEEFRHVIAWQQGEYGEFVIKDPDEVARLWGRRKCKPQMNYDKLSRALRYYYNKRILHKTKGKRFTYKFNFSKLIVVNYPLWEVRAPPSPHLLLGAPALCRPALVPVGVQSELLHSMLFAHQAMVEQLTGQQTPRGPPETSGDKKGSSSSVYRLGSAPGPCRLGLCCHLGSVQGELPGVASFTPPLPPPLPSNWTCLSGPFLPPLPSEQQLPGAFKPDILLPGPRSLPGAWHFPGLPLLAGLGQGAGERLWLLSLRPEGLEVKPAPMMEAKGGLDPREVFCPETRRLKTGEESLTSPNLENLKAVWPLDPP
# Procedure, shortened: as §1
# ETS2 = target: T3, ETS2 (Homo sapiens, UniProt P15036 1-469)
# T3 sequence: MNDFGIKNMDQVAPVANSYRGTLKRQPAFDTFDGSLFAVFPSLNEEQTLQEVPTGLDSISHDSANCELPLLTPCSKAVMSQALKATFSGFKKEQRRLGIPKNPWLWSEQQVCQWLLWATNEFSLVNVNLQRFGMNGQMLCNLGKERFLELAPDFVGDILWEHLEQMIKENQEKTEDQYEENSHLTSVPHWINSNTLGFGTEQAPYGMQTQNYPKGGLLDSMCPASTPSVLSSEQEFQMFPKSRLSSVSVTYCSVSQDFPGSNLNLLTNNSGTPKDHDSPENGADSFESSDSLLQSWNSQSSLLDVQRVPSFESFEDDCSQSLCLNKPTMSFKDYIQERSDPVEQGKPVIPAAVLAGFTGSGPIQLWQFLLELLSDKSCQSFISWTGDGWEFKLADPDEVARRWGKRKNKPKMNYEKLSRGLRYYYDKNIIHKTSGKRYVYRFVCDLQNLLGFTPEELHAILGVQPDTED
# Procedure, shortened: as §1
# SPDEF = target: T4, SPDEF (Homo sapiens, UniProt O95238 1-335)
# T4 sequence: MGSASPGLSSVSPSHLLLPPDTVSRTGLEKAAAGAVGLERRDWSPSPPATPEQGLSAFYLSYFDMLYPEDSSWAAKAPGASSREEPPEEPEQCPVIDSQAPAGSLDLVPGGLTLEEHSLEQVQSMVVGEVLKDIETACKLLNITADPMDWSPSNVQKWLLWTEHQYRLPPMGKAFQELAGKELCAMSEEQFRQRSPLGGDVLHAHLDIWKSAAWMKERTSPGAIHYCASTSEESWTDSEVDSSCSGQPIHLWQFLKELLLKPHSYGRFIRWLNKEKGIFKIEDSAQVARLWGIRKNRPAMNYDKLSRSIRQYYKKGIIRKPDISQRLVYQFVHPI
# Procedure, shortened: as §1
# ETV7 = target: T5, ETV7 (Homo sapiens, UniProt Q9Y603 1-341)
# T5 sequence: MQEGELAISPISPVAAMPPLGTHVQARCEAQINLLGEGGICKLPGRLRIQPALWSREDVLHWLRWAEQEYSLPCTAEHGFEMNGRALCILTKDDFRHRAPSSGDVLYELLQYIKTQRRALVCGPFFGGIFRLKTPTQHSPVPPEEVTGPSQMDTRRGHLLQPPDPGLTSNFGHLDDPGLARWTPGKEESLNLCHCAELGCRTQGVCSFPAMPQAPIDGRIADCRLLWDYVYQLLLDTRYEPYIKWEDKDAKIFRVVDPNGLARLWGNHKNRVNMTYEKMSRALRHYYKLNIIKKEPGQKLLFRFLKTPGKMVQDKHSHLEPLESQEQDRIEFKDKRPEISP
# Procedure, shortened: as §1
# ELF5 = target: T6, ELF5 (Homo sapiens, UniProt Q9UKW6-2 1-255)
# T6 sequence: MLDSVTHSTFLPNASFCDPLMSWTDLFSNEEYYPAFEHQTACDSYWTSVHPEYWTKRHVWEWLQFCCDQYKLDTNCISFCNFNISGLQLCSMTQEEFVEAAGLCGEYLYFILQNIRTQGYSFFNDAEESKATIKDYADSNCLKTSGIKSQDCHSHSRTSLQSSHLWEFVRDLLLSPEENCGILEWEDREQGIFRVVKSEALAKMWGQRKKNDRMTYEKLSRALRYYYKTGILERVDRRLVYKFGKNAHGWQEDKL
# Procedure, shortened: as §1
# ETV3 = target: T7, ETV3 (Homo sapiens, UniProt P41162-2 1-143)
# T7 sequence: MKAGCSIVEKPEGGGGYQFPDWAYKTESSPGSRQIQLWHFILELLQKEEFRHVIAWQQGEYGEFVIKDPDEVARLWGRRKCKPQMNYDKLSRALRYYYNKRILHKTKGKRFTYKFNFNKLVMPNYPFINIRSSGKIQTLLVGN
# Procedure, shortened: as §1
# ETV6 = ETV6 (Homo sapiens, UniProt P41212 1-452)
# Procedure, shortened: as §1
# Sequence of ETV1 (P50549 whole entry, the tested form may be a part): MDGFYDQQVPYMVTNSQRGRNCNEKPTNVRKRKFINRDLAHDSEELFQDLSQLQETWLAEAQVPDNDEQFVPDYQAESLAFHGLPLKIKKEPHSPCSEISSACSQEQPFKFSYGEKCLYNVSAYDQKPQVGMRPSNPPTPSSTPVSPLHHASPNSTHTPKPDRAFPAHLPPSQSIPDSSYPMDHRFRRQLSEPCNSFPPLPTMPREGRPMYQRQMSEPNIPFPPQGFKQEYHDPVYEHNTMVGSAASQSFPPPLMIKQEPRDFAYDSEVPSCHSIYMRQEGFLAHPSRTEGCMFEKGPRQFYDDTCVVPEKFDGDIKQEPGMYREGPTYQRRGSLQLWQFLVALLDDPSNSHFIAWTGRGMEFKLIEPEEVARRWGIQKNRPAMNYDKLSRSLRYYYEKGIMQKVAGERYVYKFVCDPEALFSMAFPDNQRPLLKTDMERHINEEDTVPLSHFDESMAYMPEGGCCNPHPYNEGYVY
# Sequence of ETV6 (P41212 whole entry): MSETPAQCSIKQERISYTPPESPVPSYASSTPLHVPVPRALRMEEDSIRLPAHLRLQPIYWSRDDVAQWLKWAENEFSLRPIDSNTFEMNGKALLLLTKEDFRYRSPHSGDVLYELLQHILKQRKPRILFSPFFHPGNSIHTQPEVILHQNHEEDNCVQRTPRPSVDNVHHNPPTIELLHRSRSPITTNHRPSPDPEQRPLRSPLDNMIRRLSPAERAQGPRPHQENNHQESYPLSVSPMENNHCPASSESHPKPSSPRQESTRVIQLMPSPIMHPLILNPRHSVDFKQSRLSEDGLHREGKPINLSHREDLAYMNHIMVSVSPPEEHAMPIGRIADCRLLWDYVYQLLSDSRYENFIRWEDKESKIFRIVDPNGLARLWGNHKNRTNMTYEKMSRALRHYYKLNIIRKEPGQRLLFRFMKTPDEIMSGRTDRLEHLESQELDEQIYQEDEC
sequence,measurement,setting,value
AACATA,binding signal,ETV1,"1.21 fold enrichment (6-mer frequency, TF over GST control)"
same,binding signal,ERF,"1.32 fold enrichment (6-mer frequency, TF over GST control)"
same,binding signal,ETV3L,"1.24 fold enrichment (6-mer frequency, TF over GST control)"
same,binding signal,ETS2,"1.23 fold enrichment (6-mer frequency, TF over GST control)"
same,binding signal,SPDEF,"1.19 fold enrichment (6-mer frequency, TF over GST control)"
same,binding signal,ETV7,"1.31 fold enrichment (6-mer frequency, TF over GST control)"
same,binding signal,ELF5,"1.3 fold enrichment (6-mer frequency, TF over GST control)"
same,binding signal,ETV3,"1.27 fold enrichment (6-mer frequency, TF over GST control)"
same,binding signal,ETV6,"1.27 fold enrichment (6-mer frequency, TF over GST control)"
